Laboratory results as given in PubChem BioAssay AID1159580 (chemical genetic matrix, 2015).
Several values for one entry are separate records, joined by “and”; a condition that tells them apart may be missing. Identical values can stand only once. About 2,000 (36%) of roughly 5,500 compounds were called active. Roughly 18% stayed inconclusive and do not appear here. No stated cut-off is given here; in the data, active means normalized growth mostly below about 0.91 (no sharp cut-off); inconclusive means no clear call, values can overlap the other calls; inactive means mostly above about 0.92. The list shows a part of the results.

Test: chemical genetic growth profiling, strain panel (AID 1159580);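 further: tested at 20 µM; growth read once vehicle control cultures reached saturation at 30 °C; 1 = growth at the plate median or of vehicle wells; lower values mean less growth of the strain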
Settings: S. cerevisiae deletion strains, growth OD

Measured: normalized growth

NS(=O)(=O)c1cc2c(cc1C(F)(F)F)NCNS2(=O)=O
inactive: locus YAL013W, strain DEP1, active compounds read low 1.03 | locus YAL021C, strain ccr4, active compounds read low 0.995 | locus YAL026C, strain drs2, active compounds read low 1 | locus YAL030W, strain snc1, active compounds read low 0.995 | locus YBL061C, strain skt5, active compounds read low 0.996 | locus YBR009C, strain hhf1, active compounds read low 0.985 | locus YBR021W, strain FUR4, active compounds read low 1 | locus YBR023C, strain chs3, active compounds read low 0.989 | locus YBR171W, strain sec66, active compounds read low 1.01 | locus YBR229C, strain ROT2, active compounds read low 1.02 | locus YBR231C, strain swc5, active compounds read low 0.975 | locus YBR279W, strain paf1, active compounds read low 0.992 | locus YCL011C, strain gbp2, active compounds read low 0.991 | locus YCL016C, strain dcc1, active compounds read low 0.969 | locus YCL029C, strain bik1, active compounds read low 0.997 | locus YCL061C, strain MRC1, active compounds read low 0.997 | locus YCL069W, strain vba3, active compounds read low 1 | locus YCR088W, strain abp1, active compounds read low 0.999 | locus YDL005C, strain med2, active compounds read low 0.99 | locus YDL035C, strain GPR1, active compounds read low 1.03 | locus YDL040C, strain nat1, active compounds read low 0.996 | locus YDL074C, strain BRE1, active compounds read low 1.01 | locus YDL101C, strain DUN1, active compounds read low 1.02 | locus YDL185W, strain tfp1, active compounds read low 0.997 | locus YDL192W, strain arf1, active compounds read low 0.993 | locus YDR001C, strain nth1, active compounds read low 1 | locus YDR069C, strain doa4, active compounds read low 1.01 | locus YDR101C, strain arx1, active compounds read low 1 | locus YDR137W, strain rgp1, active compounds read low 1.01 | locus YDR159W, strain sac3, active compounds read low 0.966 | locus YDR162C, strain NBP2, active compounds read low 1.02 | locus YDR195W, strain ref2 0.994 | locus YDR297W, strain sur2, active compounds read low 1.01 | locus YDR318W, strain mcm21, active compounds read low 0.986 | locus YDR334W, strain swr1, active compounds read low 1.01 | locus YDR335W, strain msn5, active compounds read low 0.999 | locus YDR388W, active compounds read low 0.998 | locus YDR392W, strain spt3, active compounds read low 0.939 | locus YDR502C, strain sam2, active compounds read low 0.988 | locus YEL003W, strain gim4, active compounds read low 1 | locus YEL037C, strain rad23, active compounds read low 1.02 | locus YEL061C, strain CIN8 (second series), active compounds read low 1.01 | locus YEL061C, strain CIN8, active compounds read low 1.02 | locus YER015W, strain faa2, active compounds read low 0.97 | locus YER016W, strain bim1, active compounds read low 1 | locus YER110C, active compounds read low 0.99 | locus YER111C, strain swi4, active compounds read low 1 | locus YER155C, strain BEM2 (second series), active compounds read low 0.98 | locus YER155C, strain BEM2, active compounds read low 1 | locus YER167W, strain BCK2, active compounds read low 1.01 | locus YFR010W, strain ubp6, active compounds read low 1 | locus YGL078C, strain dbp3, active compounds read low 0.983 | locus YGL086W, strain mad1, active compounds read low 0.99 | locus YGL167C, strain pmr1, active compounds read low 0.998 | locus YGL173C, strain kem1, active compounds read low 0.998 | locus YGL227W, strain vid30, active compounds read low 1 | locus YGL240W, strain doc1, active compounds read low 0.965 | locus YGL248W, strain PDE1, active compounds read low 1.02 | locus YGL253W, strain hxk2, active compounds read low 1.01 | locus YGR135W, strain pre9, active compounds read low 0.974 | locus YGR252W, strain gcn5, active compounds read low 0.922 | locus YHR013C, strain ard1, active compounds read low 0.989 | locus YHR027C, strain rpn1, active compounds read low 1.01 | locus YHR030C, strain SLT2, active compounds read low 1.01 and 0.988 | locus YHR079C, strain IRE1 (second series), active compounds read low 0.998 | locus YHR079C, strain IRE1, active compounds read low 0.984 | locus YHR094C, strain hxt1, active compounds read low 0.993 | locus YHR129C, strain ARP1, active compounds read low 1.02 | locus YHR142W, strain chs7, active compounds read low 1.01 | locus YHR200W, strain rpn10, active compounds read low 0.988 | locus YIL066C, strain RNR3, active compounds read low 1.03 | locus YIL073C, strain SPO22, active compounds read low 1.01 | locus YIL125W, strain kgd1, active compounds read low 0.992 | locus YIR030C, strain dcg1, active compounds read low 0.994 | locus YJL092W, strain hpr5, active compounds read low 1 | locus YJL095W, strain BCK1 (second series), active compounds read low 0.997 | locus YJL095W, strain BCK1, active compounds read low 1.03 and 0.978 | locus YJL115W, strain asf1, active compounds read low 1.01 | locus YJL129C, strain trk1, active compounds read low 1.01 | locus YJL134W, strain LCB3, active compounds read low 1.02 | locus YJL154C, strain vps35, active compounds read low 0.993 | locus YJL164C, strain tpk1, active compounds read low 0.992 | locus YJL166W, strain qcr8, active compounds read low 0.993 | locus YJL168C, strain set2, active compounds read low 0.987 | locus YJL187C, strain SWE1 (second series), active compounds read low 1.02 | locus YJL187C, strain SWE1, active compounds read low 0.994 | locus YJR043C, strain POL32, active compounds read low 1.02 | locus YJR066W, strain TOR1, active compounds read low 0.928 | locus YKL009W, strain mrt4, active compounds read low 1 | locus YKL068W, active compounds read low 1 | locus YKL085W, strain MDH1 (second series), active compounds read low 0.999 | locus YKL085W, strain MDH1, active compounds read low 0.999 | locus YKL160W, strain elf1, active compounds read low 0.986 | locus YKL190W, strain CNB1, active compounds read low 1.02 | locus YKR001C, strain vps1, active compounds read low 1.01 | locus YKR026C, strain gcn3, active compounds read low 0.993 | locus YKR091W, strain srl3, active compounds read low 0.993 | locus YLL001W, strain dnm1, active compounds read low 0.98 | locus YLL026W, active compounds read low 0.994 | locus YLL041C, strain sdh2, active compounds read low 0.997 | locus YLR027C, strain aat2, active compounds read low 1.01 | locus YLR039C, strain RIC1, active compounds read low 1.07 | locus YLR058C, strain SHM2, active compounds read low 1.02 | locus YLR102C, strain apc9, active compounds read low 0.985 | locus YLR113W, strain HOG1, active compounds read low 0.991 | locus YLR221C, strain rsa3, active compounds read low 0.974 | locus YLR258W, strain gsy2, active compounds read low 0.992 | locus YLR262C, strain YPT6 (second series), active compounds read low 1 | locus YLR262C, strain YPT6, active compounds read low 1.03 | locus YLR268W, strain sec22, active compounds read low 0.988 | locus YLR320W, strain mms22, active compounds read low 0.988 | locus YLR330W, strain CHS5, active compounds read low 1.02 | locus YLR342W, strain FKS1 (second series), active compounds read low 1.01 | locus YLR342W, strain FKS1, active compounds read low 1 | locus YLR357W, strain rsc2, active compounds read low 0.971 | locus YLR370C, strain arc18, active compounds read low 0.999 | locus YLR371W, strain rom2, active compounds read low 0.979 | locus YLR384C, strain iki3, active compounds read low 0.988 | locus YLR418C, strain cdc73, active compounds read low 0.967 | locus YML016C, strain PPZ1, active compounds read low 1.02 | locus YML032C, strain rad52, active compounds read low 0.985 | locus YML120C, strain ndi1, active compounds read low 0.983 | locus YML124C, strain tub3, active compounds read low 0.988 | locus YMR058W, strain fet3, active compounds read low 1.01 | locus YMR078C, strain ctf18, active compounds read low 0.997 | locus YMR125W, strain sto1, active compounds read low 0.982 | locus YMR129W, active compounds read low 0.999 | locus YMR205C, strain PFK2, active compounds read low 0.982 | locus YMR223W, strain ubp8, active compounds read low 0.986 | locus YMR231W, strain pep5, active compounds read low 0.998 | locus YMR307W, strain GAS1, active compounds read low 1.01 | locus YNL067W, strain RPL9B, active compounds read low 1.02 | locus YNL071W, strain lat1, active compounds read low 1 | locus YNL153C, strain GIM3, active compounds read low 1.01 | locus YNL183C, strain NPR1, active compounds read low 0.96 | locus YNL209W, strain ssb2, active compounds read low 0.986 | locus YNL233W, strain BNI4, active compounds read low 1.02 | locus YNL248C, strain rpa49, active compounds read low 1 | locus YNL250W, strain rad50, active compounds read low 0.996 | locus YNL271C, strain bni1, active compounds read low 0.999 | locus YNL298W, strain CLA4, active compounds read low 0.983 | locus YNL307C, strain MCK1, active compounds read low 0.988 | locus YNL322C, strain KRE1 (second series), active compounds read low 0.99 | locus YNR049C, strain mso1, active compounds read low 0.996 | locus YNR052C, strain pop2, active compounds read low 0.991 | locus YOL012C, strain htz1 0.725 | locus YOL147C, strain pex11, active compounds read low 0.991 | locus YOR001W, strain rrp6, active compounds read low 1.01 | locus YOR061W, strain CKA2, active compounds read low 1.03 | locus YOR069W, strain VPS5, active compounds read low 1.02 | locus YOR070C, strain gyp1, active compounds read low 0.992 | locus YOR080W, strain dia2, active compounds read low 0.99 | locus YOR083W, strain WHI5, active compounds read low 1.04 | locus YOR106W, strain vam3, active compounds read low 0.974 | locus YOR136W, strain idh2, active compounds read low 0.991 | locus YOR144C, strain elg1, active compounds read low 0.991 | locus YOR184W, strain ser1, active compounds read low 0.982 | locus YOR231W, strain MKK1, active compounds read low 0.991 | locus YOR265W, strain rbl2, active compounds read low 0.993 | locus YOR270C, strain vph1, active compounds read low 1.03 | locus YOR290C, strain snf2, active compounds read low 0.935 | locus YOR316C, strain cot1, active compounds read low 0.997 | locus YPL051W, strain arl3, active compounds read low 0.98 | locus YPL055C, strain LGE1, active compounds read low 1.02 | locus YPL078C, strain atp4, active compounds read low 1 | locus YPL106C, strain sse1, active compounds read low 0.966 | locus YPL240C, strain hsp82, active compounds read low 0.994 | locus YPL241C, strain CIN2, active compounds read low 1.02 | locus YPL256C, strain CLN2, active compounds read low 0.976 | locus YPR119W, strain clb2, active compounds read low 0.994 | locus YPR141C, strain kar3, active compounds read low 0.988 | locus YPR163C, strain tif3, active compounds read low 0.995 | locus YPR167C, strain met16, active compounds read low 0.987 | strain wtn01, active compounds read low 0.977
